Data published in PubChem BioAssay (NCI).
The panel holds about 83,000 compounds, 20% with a hit somewhere; the sample as a whole holds those more often.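 Treatment: one concentration, 48 hours, 96-well format. Scoring: percent growth, with anything below 10 considered active.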 Values without a mark were called inactive. The source made the active and inactive calls.

Assays:
Assay in all cases: NCI-60 one-dose screen, 48 h (100 = growth as untreated, 0 = no growth, -100 = all killed)
Details in all cases: 10 µM unless noted
SR leukemia = tested on: SR leukemia
RPMI-8226 leukemia = tested on: RPMI-8226 leukemia
OVCAR-8 ovarian = tested on: OVCAR-8 ovarian
OVCAR-5 ovarian = tested on: OVCAR-5 ovarian
OVCAR-4 ovarian = tested on: OVCAR-4 ovarian
SK-OV-3 ovarian = tested on: SK-OV-3 ovarian
IGROV1 ovarian = tested on: IGROV1 ovarian
OVCAR-3 ovarian = tested on: OVCAR-3 ovarian
HS 578T breast = tested on: HS 578T breast
NCI/ADR-RES ovarian = tested on: NCI/ADR-RES ovarian

Compound	growth (SR leukemia)	growth (RPMI-8226 leukemia)	growth (OVCAR-8 ovarian)	growth (OVCAR-5 ovarian) [%]	growth (OVCAR-4 ovarian) [%]	growth (SK-OV-3 ovarian) [%]	growth (IGROV1 ovarian)	growth (OVCAR-3 ovarian)	growth (HS 578T breast)	growth (NCI/ADR-RES ovarian)
C#Cc1c2c(c(OC)c3c1OCO3)[C@H]([C@H]1OC(=O)c3c1ccc(OC)c3OC)N(C)CC2	9.19% (active)	100%	95.2%	101	92.7	89.5	82.5%	87.1%	99.1%	59.6%
COc1ccc(OC)c(Nc2nnc(-c3ccc(O)c(OC)c3)o2)c1	52.4%	75%	83.6%	70	63.1	53.4	19.9%	70.6%	39.6%	68.7%
O=c1[nH]c(Cc2nc3ccccc3s2)nc2cc(Br)ccc12	75.4%	66.7%	70.8%	66.5	92.4	78.8	73.9%	86.4%	84.2%	72.8%
CC1CN(S(=O)(=O)c2oc(-c3ccc(Cl)cc3)nc2C#N)CC(C)O1 (stereo not given)	-12.9% (active)	24.2%	54.6%	100	92.4	99.9	80.5%	34.4%	98.7%	101%
CCOC(=O)C(=O)C(C(=O)OCC)c1ccccc1 (stereo not given)	94.7%	94.3%	120%	106	106	110	122%	120%	94.2%	109%
O=C(Nc1nc2ccccc2s1)c1ccc(F)cc1	98.4%	88.5%	109%	101	85.4	108	88.9%	104%	140%	95.7%
COc1ccc(-c2cc(-c3cc(OC)c(OC)c(OC)c3)c(C#N)c(=O)n2CCCCC(=O)NO)cc1	13.3%	35.9%	42.4%	76.6	67	87.1	60.2%	62.1%	45%	38.8%
CC(C)C1=NOC(=O)C1=Cc1cn(-c2ccccc2)nc1-c1ccc(F)cc1	-17% (active)	-17.4% (active)	60.2%	95.2	94.1	107	61.3%	64%	49.6%	101%
CSc1nc2ccccc2cc1/C=[N+](\[O-])c1ccccc1	22.1%	14.5%	39.5%	91.1	70.8	87.3	77.3%	66.9%	74.1%	28.5%
O=C(Nc1cccc(-c2ccc(Cl)c(C(F)(F)F)c2)c1)C1CCN(Cc2cccc3cccnc23)CC1	-25.7% (active)	-27.3% (active)	-38.3% (active)	70.2	17.4	55.4	-56.2% (active)	-66.4% (active)	5.48% (active)	0.0048% (active)
CCOC(=O)C1=C(c2ccccc2)N=C2SC=C(c3ccc(Cl)cc3)N2C1c1ccc(Br)cc1 (stereo not given)	74.2%	61.8%	80.3%	94.9	50.5	82.5	74.5%	67.4%	77.9%	83%
CCC(C)(C)C(=O)O[C@H]1C[C@@H](C)C=C2C=C[C@H](C)[C@H](CC[C@@H]3CC(SCCN)CC(=O)O3)[C@H]21 (stereo not given in full)	23.3%	6.62% (active)	88.1%	99.1	101	102	98.6%	90.9%	98.9%	96.7%
COC(=O)/C=C1/SC(=Nc2cccc(OC)c2)N(CCc2c[nH]c3ccc(O)cc23)C1=O	0.788% (active)	16.2%	41.6%	83.3	49.4	101	51.8%	40.3%	66.5%	58.8%
CCOC(=O)c1ccc(NC(=O)c2nc(-c3cc(OC)c(OC)c(OC)c3)n(-c3ccc(Cl)cc3)n2)cc1	92.7%	82.1%	91.5%	101	95.4	94.3	88.9%	99.7%	74.5%	90.8%
Cc1ccc(NC(=O)Cn2cc(CN3CCN(c4ccnc5cc(Cl)ccc45)CC3)nn2)cc1	60.2%	64.7%	89.8%	95.5	76.6	68.4	91.1%	91.3%	83.2%	89.1%
O=C1/C(=C/c2ccccc2O)CC/C1=C\c1ccccc1O	8.12% (active)	-6.74% (active)	68.9%	126	63.4	102	32.1%	30.9%	70.7%	72.7%
COc1ccc(C2=C(Nc3ccc(C(=O)Nc4ccccc4)cc3)C(=O)N(C)C2=O)cc1	66.6%	82.1%	91.5%	100	97.4	74.9	97.7%	109%	110%	87%
Cn1ccc(=O)c(C(=O)Nc2nsc3ccc([N+](=O)[O-])cc23)c1	55.9%	61.6%	59.3%	84	53.4	30.8	27.3%	75.6%	54.7%	68%
COCCn1cc(-c2nc(-c3cc4cccnc4[nH]3)cs2)c2cc(OC)ccc21	2.96% (active)	27.1%	25.3%	26.3	15.6	21	24.5%	27.6%	-4.1% (active)	28.5%
CNC(=O)c1ccccc1Oc1nc(Nc2cc(OC)c(OC)c(OC)c2)ncc1Br	42.9%	73.1%	72.2%	71.2	49.5	70.1	46.8%	66%	69.2%	66.8%
O=C(N/N=C/c1c(Cl)cccc1Cl)c1cccnc1Nc1cccc(C(F)(F)F)c1	54.5%	3.23% (active)	49.4%	53.4	25.1	27	31.8%	46.8%	112%	31%
CCCCNC(=O)CC1=C(C)/C(=C/c2[nH]c(-c3ccc[nH]3)cc2OC)N=C1C	-16.8% (active)	39.2%	20.5%	50.2	39.7	51.7	49.2%	24.4%	43.1%	30.1%
CCOC(=O)c1csc(NC(=O)COc2ccc(/C=C3\Oc4ccccc4C3=O)cc2)n1	37.9%	79.5%	84.7%	92.1	81.6	138	6.55% (active)	93.2%	91.1%	85.4%
N#Cc1c(-c2ccccc2)[nH]c2ncc(-c3ccccc3)n2c1=O	89.8%	106%	95.6%	109	96.2	76.6	50.7%	86%	88.6%	91.2%
CCOC(=O)c1cc(C(=O)c2cc(OC)c(OC)c(OC)c2)n2ncccc12	18.3%	19.3%	30.4%	63.1	62.4	26.4	47.2%	-15.2% (active)	31.1%	3.34% (active)
CCOC(=O)C1=C(C)NC(=O)NC1c1c(Cl)n(CCCl)c2ccccc12 (stereo not given)	102%	77.3%	96.7%	101	112	104	103%	98.5%	93.1%	97.1%
O=C1c2ccccc2-c2c1c1c(=O)[nH]c3ccccc3c1n2Cc1ccccc1	55.4%	80.3%	63.2%	56.5	35	76.3	71.5%	77.2%	-15% (active)	67.9%
